The text below walks through data of the supplement of paper PMC6555819.

In one assay the test system is PPARg DBDmut IVT, anti-PPARg (DBD mutation: PPARg1 K132A/R137A, NR concentration 270 nM). Description: PBM binding z-score (relative to random genomic background probes); higher = stronger binding; sequences stand for … in GC…GCGATTGACAGCGTAGAATGAAGG
The gist of the method: (§1)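 For binding z-scores, the reference was random background probes on custom Agilent 4×180K protein-binding microarrays. These arrays were incubated 1 h with ligand-free nuclear receptor dimers in PBS pH 7.4, 2% milk, 0.02% Triton X-100, 1 mM DTT, 0.2 mg/mL BSA and 0.4 mg/ml salmon testes DNA. Fluorescence was scanned after antibody detection of each partner (one per run) and regression-normalized.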
The sequence CAAACTAGGTCGAAGGTCAAAGTCGAGCCAACCA gave a PBM binding z-score of 1.51.

Regarding GCGACTGGGGCATCAGCAGGTTACTATAACTTAA, the PBM binding z-score is -0.562.

CGAACGAGGCCATGAGTTGATAGCAAATGCCGAT came in with a PBM binding z-score of -0.886.

Consider ATCGAAATGTCGACGAGGTGAGTATACACCGTTT, for which the PBM binding z-score stood at 0.692.

CCTACTGCGCCAAAAAGGTCATTGATGCCGATAA registered a PBM binding z-score of 0.294.

TAGCCTAGGTCATGCGAGCCAGTATAGTGTCGGC came in with a PBM binding z-score of 0.0763.

CCTATTTGGTCAAGGTCACACACGCTATAGGTAC displayed a PBM binding z-score of 1.25.

As to GGAAAGAGGGCAAGTTGATAGCAGAGTTTGATGG, the PBM binding z-score is -0.108.

In turn, ATACGTAGGTTAGCTGGGGTCATTCAGACTAGGC yielded a PBM binding z-score of 0.0192.

GGAACGAGGGCAAGTTTATAGCAGAGTTTGATGG: the PBM binding z-score was -0.37.

Regarding TAGCCTAGGTCAGATCGGGCCAGTTTACGCTATA, the PBM binding z-score was -0.719.

As for CCTTACGGCTCACGAGGTTATAGCACGACGAGCG, the PBM binding z-score came to 0.282.

GCTTTTAGATCAAGGTTAAGAAAGACTAAGCTAA registered a PBM binding z-score of 0.404.

Turning to CGTCCAAGGTTAAAGGTCAGTGAAGAGATGACGG, the PBM binding z-score was 0.148.

As to AGAATGAGGTTGTACGTAGATCAGGGAAGAAAGT, the PBM binding z-score was 0.199.

For the sequence CCTAGCAGTCCAATCTGGGTCACTCAAGGCTTGA, the PBM binding z-score is -0.84.

The sequence AGAACGAGGGCACGCTGAGTCGATAGCAGAGTAG registered a PBM binding z-score of 0.0245.

For the sequence AGAATGAGGTTATACGTATATCAGGGAAGAAAGT, the PBM binding z-score was determined as 1.56.

Take TCTAGTTGGTCAATGGTCACACACTCGAAATGCG: the PBM binding z-score worked out at 1.19.

In turn, GGAACGAGGGCAAAGTAGATAGCATCTGTCGACG gave a PBM binding z-score of -0.605.

Sequence AATACAGGGTCACTAGGACAGAGTAGGTACGAAT yielded a PBM binding z-score of 3.05.

GTATCAAGGTGAATAGGTCGTTGATGAGTAGGCG returned a PBM binding z-score of 0.758.

AGAATGTGGTTATACGTAGATCAGGGAAGAAAGT registered a PBM binding z-score of 0.755.

GCTCGGAGGACAAGGTCAGAGCTTTGTCCGTAGA gave a PBM binding z-score of -1.45.

The sequence CGTCAAAGTTCAACTAAGGTAGCGTAAAGCACGC showed a PBM binding z-score of 0.743.

CCTTACGGGTCAAGCTTATAGCACGGGTGGTACG: the PBM binding z-score was -0.188.

TTACCAAGGTGAGCTGAGGTCGTTGACCCAACTC had a PBM binding z-score of -0.41.

For ATCTCGAGGTAAAGATAGTTCAGTGAATGCAAAT, the PBM binding z-score is 0.266.

Sequence GCGACTGGGGCAAAGCAGGTTACCATAAGGTTGG displayed a PBM binding z-score of -0.872.

Sequence CCCTACGGGTCAAGGTTATAGCACGGGTGGTACG yielded a PBM binding z-score of -1.06.

Sequence TCATTTAGGTAATACAGGTGAAAGTCGGCATCTA showed a PBM binding z-score of 1.6.

As for CCTCGGAGGAGAACAGGAGGTCAGAGCTGCCAGA, the PBM binding z-score is -1.78.

The sequence CCTGCTAGGTCATCGTCAGCTAATCTACAGTATG yielded a PBM binding z-score of -0.677.

As for CGTCCATGGTCAATGCTAGGTCAGTGAAAGCATT, the PBM binding z-score was -0.685.

As for AGAACGAGGGCCCGCTGAGTTGATAGCAGAGTAG, the PBM binding z-score is -0.618.

Sequence CCGCGGAGGACAGAAGGTCAGAGCTGTCCGCTTT had a PBM binding z-score of -2.04.

TCTTGTAGATCAAGCAGGTTATGAAAGCCTGAGT yielded a PBM binding z-score of 0.263.

In turn, ACTAGCAAGCCAAGGGTCACTCAAGATTAGTCCG gave a PBM binding z-score of -0.0767.

As to CTACCAAGGTGAACAAGGTCGCTGATTACTATTC, the PBM binding z-score is 0.423.

TCGAGTAGGTTACCAATGGGGTATTCAGCTTTCT gave a PBM binding z-score of -0.0236.

The test system of the next assay is PPARg homodimer (NR concentration 180 nM). Described as above. The gist of the method: as §1
In turn, CAAACTAGGTCGAAGGTCAAAGTCGAGCCAACCA displayed a PBM binding z-score of 3.56.

Sequence GCGACTGGGGCATCAGCAGGTTACTATAACTTAA had a PBM binding z-score of -0.0326.

Take CGAACGAGGCCATGAGTTGATAGCAAATGCCGAT: the PBM binding z-score came to 0.125.

The sequence ATCGAAATGTCGACGAGGTGAGTATACACCGTTT had a PBM binding z-score of -0.253.

Sequence CCTACTGCGCCAAAAAGGTCATTGATGCCGATAA gave a PBM binding z-score of 4.51.

TAGCCTAGGTCATGCGAGCCAGTATAGTGTCGGC displayed a PBM binding z-score of 1.17.

For the sequence CCTATTTGGTCAAGGTCACACACGCTATAGGTAC, the PBM binding z-score was determined as 3.05.

GGAAAGAGGGCAAGTTGATAGCAGAGTTTGATGG showed a PBM binding z-score of 1.67.

ATACGTAGGTTAGCTGGGGTCATTCAGACTAGGC yielded a PBM binding z-score of 1.82.

In turn, GGAACGAGGGCAAGTTTATAGCAGAGTTTGATGG showed a PBM binding z-score of 0.767.

For the sequence TAGCCTAGGTCAGATCGGGCCAGTTTACGCTATA, the PBM binding z-score came out at 0.0651.

For CCTTACGGCTCACGAGGTTATAGCACGACGAGCG, the PBM binding z-score came to 0.161.

Turning to GCTTTTAGATCAAGGTTAAGAAAGACTAAGCTAA, the PBM binding z-score worked out at 0.294.

Turning to CGTCCAAGGTTAAAGGTCAGTGAAGAGATGACGG, the PBM binding z-score turned out to be 3.37.

Sequence AGAATGAGGTTGTACGTAGATCAGGGAAGAAAGT came in with a PBM binding z-score of 0.226.

Consider CCTAGCAGTCCAATCTGGGTCACTCAAGGCTTGA, for which the PBM binding z-score was 0.738.

AGAACGAGGGCACGCTGAGTCGATAGCAGAGTAG returned a PBM binding z-score of -0.314.

As to AGAATGAGGTTATACGTATATCAGGGAAGAAAGT, the PBM binding z-score was 1.21.

TCTAGTTGGTCAATGGTCACACACTCGAAATGCG showed a PBM binding z-score of 1.32.

In turn, GGAACGAGGGCAAAGTAGATAGCATCTGTCGACG had a PBM binding z-score of 0.234.

The sequence AATACAGGGTCACTAGGACAGAGTAGGTACGAAT had a PBM binding z-score of 2.54.

Take GTATCAAGGTGAATAGGTCGTTGATGAGTAGGCG: the PBM binding z-score is 1.45.

The sequence AGAATGTGGTTATACGTAGATCAGGGAAGAAAGT displayed a PBM binding z-score of 0.355.

GCTCGGAGGACAAGGTCAGAGCTTTGTCCGTAGA returned a PBM binding z-score of 0.708.

For CGTCAAAGTTCAACTAAGGTAGCGTAAAGCACGC, the PBM binding z-score came to 3.4.

For CCTTACGGGTCAAGCTTATAGCACGGGTGGTACG, the PBM binding z-score turned out to be 1.56.

TTACCAAGGTGAGCTGAGGTCGTTGACCCAACTC returned a PBM binding z-score of 0.266.

ATCTCGAGGTAAAGATAGTTCAGTGAATGCAAAT: the PBM binding z-score is 0.0262.

As for GCGACTGGGGCAAAGCAGGTTACCATAAGGTTGG, the PBM binding z-score is -0.306.

In turn, CCCTACGGGTCAAGGTTATAGCACGGGTGGTACG had a PBM binding z-score of 2.1.

For the sequence TCATTTAGGTAATACAGGTGAAAGTCGGCATCTA, the PBM binding z-score was 1.72.

Regarding CCTCGGAGGAGAACAGGAGGTCAGAGCTGCCAGA, the PBM binding z-score is 1.58.

CCTGCTAGGTCATCGTCAGCTAATCTACAGTATG yielded a PBM binding z-score of 0.929.

Turning to CGTCCATGGTCAATGCTAGGTCAGTGAAAGCATT, the PBM binding z-score is 0.231.

In the case of AGAACGAGGGCCCGCTGAGTTGATAGCAGAGTAG, the PBM binding z-score is -1.15.

Regarding CCGCGGAGGACAGAAGGTCAGAGCTGTCCGCTTT, the PBM binding z-score came out at 0.973.

As to TCTTGTAGATCAAGCAGGTTATGAAAGCCTGAGT, the PBM binding z-score was -0.854.

Regarding ACTAGCAAGCCAAGGGTCACTCAAGATTAGTCCG, the PBM binding z-score was 1.68.

For CTACCAAGGTGAACAAGGTCGCTGATTACTATTC, the PBM binding z-score was determined as 0.663.

As to TCGAGTAGGTTACCAATGGGGTATTCAGCTTTCT, the PBM binding z-score was -0.0597.
